NCOA2 inhibitor: inhibits human steroid receptor coactivator 2; HEK293 GAL4-SRC2 luciferase reporter, luminescence; inhibition, % at 9 µM; AID 651957; 0.17% of 370,000 active;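 active = inhibition above the mean inhibition of all tested compounds plus 3 SD, set per campaign, cut at about 52% in these data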;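 note: 0% = DMSO treated cells and 100% = cells given Gossypol at 36 µM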
NR5A2 inv ag: suppresses constitutive activity of human LRH-1 | 0.13% of 360,000 active | inhibition, % at 3.6 µM | HEK293T StAR-luciferase reporter, LRH-1 transfected, 24 h | O00482;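 active = inhibition above the mean inhibition of all tested compounds plus 3 SD, cut at about 73% in these data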;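 note: 0% = DMSO wells and 100% = reporter-only cells lacking LRH-1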
Target sequence (O00482 whole entry, looked up): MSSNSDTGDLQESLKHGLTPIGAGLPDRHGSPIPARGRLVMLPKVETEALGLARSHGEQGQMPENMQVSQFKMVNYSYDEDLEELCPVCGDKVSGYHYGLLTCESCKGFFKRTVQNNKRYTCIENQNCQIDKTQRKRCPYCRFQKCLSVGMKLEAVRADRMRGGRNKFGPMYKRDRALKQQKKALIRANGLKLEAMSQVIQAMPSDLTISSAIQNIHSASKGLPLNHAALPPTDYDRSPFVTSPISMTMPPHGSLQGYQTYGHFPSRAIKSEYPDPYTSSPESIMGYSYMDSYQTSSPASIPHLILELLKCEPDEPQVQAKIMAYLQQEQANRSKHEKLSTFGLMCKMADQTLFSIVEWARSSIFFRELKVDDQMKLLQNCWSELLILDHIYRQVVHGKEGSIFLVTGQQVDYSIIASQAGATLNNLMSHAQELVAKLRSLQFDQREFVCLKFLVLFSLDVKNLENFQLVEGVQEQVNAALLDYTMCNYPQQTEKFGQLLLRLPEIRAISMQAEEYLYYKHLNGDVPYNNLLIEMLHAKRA
LGR2 inh: blocks bursicon-induced cAMP signaling via Drosophila LGR2; HEK293 LGR2, CRE-luciferase, bursicon-stimulated, 4 h; inhibition, % at 9.99 µM; 0.35% of 380,000 active;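 active = drop in luminescence signal, shown as inhibition above about 50% in the replicate tests, limit read from the data, passing the limit was not always enough; inconclusive = probably only some replicates passing the limit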;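 note: agonist challenge used bursicon conditioned medium at about half maximal strength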
NCOA1 inh: inhibits human SRC1 coactivator; Q15788; HEK293 GAL4-SRC1 luciferase reporter, luminescence; inhibition, % at 3.6 µM; 0.12% of 360,000 active; AID 588354;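 active = inhibition above the campaign mean plus 3 SD, with each screening campaign given its own cutoff, cut at about 60% in these data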;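 note: 0% = DMSO treated cells and 100% = gossypol at 36 µM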
SRC3 inh: inhibits human SRC3 coactivator; Q9Y6Q9; HEK293 GAL4-SRC3 luciferase reporter, luminescence; inhibition, % at 3.6 µM; 0.17% of 360,000 active; AID 588352;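 active = inhibition above a per-campaign cutoff, the mean of all compounds plus 3 SD, cut at about 60% in these data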;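 note: 0% = DMSO-treated cells and 100% = gossypol-treated cells at 36 µM; higher means less SRC3-driven luciferase light from the GAL4 reporter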
An asterisk follows results filed as active. This is a sample that favours compounds with a hit; in the whole collection about 0.48% have one here.

Results for C[C@H](CO)N1C[C@H](C)[C@H](CN(C)Cc2ccc(C(=O)O)cc2)OCCCC[C@H](C)Oc2ccc(NC(=O)CCCN(C)C)cc2C1=O ?
LGR2 inh: -11.5

What do the screens show for `C#CC(=O)N(c1cccc(OC)c1)C(C(=O)NC1CCCC1)c1cccs1` (centres undefined)?
NCOA2 inhibitor: -15.3; NR5A2 inv ag: 81.3*; LGR2 inh: 103.9*; NCOA1 inh: 25.7; SRC3 inh: 59.3

How did Cc1cc(/C=N/NC(=O)c2cccc(N(C)C)c2)c(C)n1-c1cc(C(=O)O)cc(C(=O)O)c1 do in these assays?
NR5A2 inv ag: -77.2; LGR2 inh: -45.4; NCOA1 inh: -83.9; SRC3 inh: -70.2

What do the screens show for `COc1ccccc1C(C[N+](=O)[O-])c1c(N)n(C)c(=O)n(C)c1=O` (centres undefined)?
NCOA2 inhibitor: 18.2; NR5A2 inv ag: 18.5; LGR2 inh: 68.9*; NCOA1 inh: 8.7; SRC3 inh: 21.7

Results for C=C1C(=O)O[C@@H]2[C@H]3O[C@]3(C)CC/C=C(\C)CC[C@@H]12 ?
NCOA2 inhibitor: 2.5; NR5A2 inv ag: 3.5; LGR2 inh: 20.2; NCOA1 inh: 13.9; SRC3 inh: -6.4

What do the screens show for `CC(C)=CCC/C(C)=C/CNC(=O)CC1C[C@H](C(=O)N2CCOCC2)[C@@]2(C)c3[nH]c4ccccc4c3CCN2C1=O` (some centres undefined)?
NCOA2 inhibitor: -8.1; NR5A2 inv ag: -20.2; LGR2 inh: 18.0; NCOA1 inh: 10.7; SRC3 inh: 6.2

How did CCC(=O)Nc1ccc2c(c1)C(=O)N(C)[C@@H]1CC[C@H](CC(=O)Nc3cccc(OC)c3)O[C@@H]1CO2 do in these assays?
LGR2 inh: -8.3

How did Cc1ccc2nc(NC(=O)CCCC(=O)O)sc2c1 do in these assays?
NCOA2 inhibitor: 56.8*; NR5A2 inv ag: 17.0; LGR2 inh: inconclusive; NCOA1 inh: 25.6; SRC3 inh: 32.5

How did CC(C)(c1ccccc1)c1ccc(OCC(O)CNC2CCN(Cc3ccccc3)CC2)cc1 (centres undefined) do in these assays?
NCOA2 inhibitor: -20.5; NR5A2 inv ag: 7.9; LGR2 inh: 104.1*; NCOA1 inh: 7.2; SRC3 inh: 2.5

How did CNC[C@@H]1OCCCC[C@H](C)Oc2ccc(NC(=O)Nc3ccccc3)cc2C(=O)N([C@H](C)CO)C[C@@H]1C do in these assays?
LGR2 inh: -12.1

How did O=C(Nc1ccccc1)c1cc(C2CCCN(C(=O)c3ccccc3)C2)on1 (centres undefined) do in these assays?
NCOA2 inhibitor: -27.3; NR5A2 inv ag: -1.7; LGR2 inh: -23.8; NCOA1 inh: -27.3; SRC3 inh: -50.9

How did CC(C)NC(=O)N1[C@@H](CO)[C@@H](c2ccccc2)C12CN(Cc1ccc(F)cc1)C2 do in these assays?
LGR2 inh: 4.8

Results for COc1ccc(C(=O)Nc2nc3ccccc3[nH]2)cc1OC ?
NCOA2 inhibitor: -53.1; NR5A2 inv ag: -91.3; LGR2 inh: -76.3; NCOA1 inh: -77.6; SRC3 inh: -64.4

Results for COc1ccc2nc(C)cc(N/N=C/c3ccc(F)cc3)c2c1 ?
NCOA2 inhibitor: -43.2; NR5A2 inv ag: 9.9; LGR2 inh: 69.2*; NCOA1 inh: -4.3; SRC3 inh: 13.9

What do the screens show for `Cc1cc(/C=C(\C#N)C(=O)N2CCOCC2)c(C)n1C1CCCC1`?
NCOA2 inhibitor: -30.7; NR5A2 inv ag: -23.9; LGR2 inh: 52.3*; NCOA1 inh: -26.4; SRC3 inh: 0.4

What do the screens show for `O=S(=O)(c1ccccc1F)N1CC[C@@H]2[C@H]1c1cc(-c3cccc(F)c3)ccc1N[C@@H]2CO`?
LGR2 inh: 96.6*

Results for Cc1ccc(-c2nnc(NCc3nc4ccccc4[nH]3)c3ccccc23)cc1S(=O)(=O)N1CCOCC1 ?
NR5A2 inv ag: 10.9; NCOA1 inh: 18.4; SRC3 inh: 17.6

What do the screens show for `O=C(N/N=C/c1sc(N2CCOCC2)nc1-c1ccccc1)c1cccc(S(=O)(=O)N2CCCC2)c1`?
NCOA2 inhibitor: 19.7; NR5A2 inv ag: 85.5*; NCOA1 inh: 65.3*; SRC3 inh: 76.0*

How did CN(C)c1ccc(/C=C2/SC(=O)N(CCN=C3NS(=O)(=O)c4ccccc43)C2=O)cc1 do in these assays?
NCOA2 inhibitor: -17.4; NR5A2 inv ag: -32.1; LGR2 inh: -20.4; NCOA1 inh: -73.5; SRC3 inh: -78.7

Results for NC(N)=N/N=C/c1ccc(Cl)c(Cl)c1 ?
NCOA2 inhibitor: -9.4; NR5A2 inv ag: -0.2; LGR2 inh: 63.5*; NCOA1 inh: 5.0; SRC3 inh: -1.8

Results for Cc1ccc(OCC(=O)c2cc(C)n(-c3ccccc3)c2C)c([N+](=O)[O-])n1 ?
NCOA2 inhibitor: 78.4*; NR5A2 inv ag: 33.4; LGR2 inh: -27.4; NCOA1 inh: 28.7; SRC3 inh: 53.1

What do the screens show for `COc1ccc(OCc2cccc(C(=O)Nn3cc([N+](=O)[O-])cn3)c2)cc1`?
NCOA2 inhibitor: -42.1; NR5A2 inv ag: -269.1; LGR2 inh: 98.9*; NCOA1 inh: -112.3; SRC3 inh: -140.8

How did Cc1c(C)c2ccc(OCC(=O)Nc3ccccn3)c(C)c2oc1=O do in these assays?
NCOA2 inhibitor: 68.7*; NR5A2 inv ag: 76.5*; LGR2 inh: 100.1*; NCOA1 inh: 74.1*; SRC3 inh: 80.8*

What do the screens show for `CN(C)c1ccc(/C=N/Nc2cccc(C(=O)O)c2)cc1`?
NCOA2 inhibitor: -57.9; NR5A2 inv ag: -128.6; LGR2 inh: 86.8*; NCOA1 inh: -145.1; SRC3 inh: -179.1

How did O=C(N/N=C/c1ccc(C(F)(F)F)cc1)c1ccc(O)cc1 do in these assays?
NCOA2 inhibitor: -54.2; NR5A2 inv ag: -59.2; LGR2 inh: -84.4; NCOA1 inh: -21.2; SRC3 inh: -16.4

How did CN1C=C/C(=C\c2cc[n+](C)c3ccccc23)c2ccccc21 do in these assays?
NCOA2 inhibitor: 22.8; NR5A2 inv ag: 80.6*; LGR2 inh: 28.4; NCOA1 inh: 52.7; SRC3 inh: 38.4

How did CCCNC(=O)N1C[C@H](C)[C@H](OC)CN(C)C(=O)c2ccc(NC(C)=O)cc2OC[C@H]1C do in these assays?
LGR2 inh: 14.8

What do the screens show for `C[C@@H]1CCCCO[C@H](CN(C)Cc2ccc(C(F)(F)F)cc2)[C@H](C)CN([C@H](C)CO)C(=O)c2cc(NC(=O)C3CCCCC3)ccc2O1`?
LGR2 inh: 35.0

How did CCn1c(C)cc(C(=O)CN2C(=O)c3ccccc3S2(=O)=O)c1C do in these assays?
NCOA2 inhibitor: 34.1; NR5A2 inv ag: 44.9; LGR2 inh: 72.3*; NCOA1 inh: 51.7; SRC3 inh: 47.5

How did COC(=O)[C@]12CCCCC=C1N(CCc1ccc(OC)c(OC)c1)C(=O)[C@H](CC(=O)NCc1cccc3ccccc13)C2 do in these assays?
NCOA2 inhibitor: -38.1; NR5A2 inv ag: -7.3; LGR2 inh: 27.0

What do the screens show for `O=C(COC(=O)c1ccccc1[N+](=O)[O-])c1ccc2c(c1)OCO2`?
NCOA2 inhibitor: -12.9; NR5A2 inv ag: -6.5; LGR2 inh: 85.1*; NCOA1 inh: -4.2; SRC3 inh: -2.4

What do the screens show for `CCC(=O)N1C[C@H](C)[C@H](OC)CN(C)C(=O)c2ccc(NC(=O)c3ccccc3)cc2OC[C@H]1C`?
LGR2 inh: -1.7

Results for Cc1ccc(NC(=O)O/N=C/c2c(C)nn(C(C)(C)C)c2C)cc1Cl ?
NCOA2 inhibitor: 94.6*; NR5A2 inv ag: 88.4*; LGR2 inh: 99.2*; NCOA1 inh: 91.3*; SRC3 inh: 91.9*

Compound activity from PubChem BioAssay.
